Inconclusive results are not listed. The source made the active and inactive calls. Unless noted, calls follow the shape of the full dose curve.
Tests used:
[1] = Nuclear factor erythroid 2-related factor 2/antioxidant responsive element (Nrf2/ARE) small molecule agonists: qHTS cell viability counter screen in human keratinocytes (AID 1919968; active = well fitted curve in the direction sought with a large enough effect in the repeat runs; an effect the other way counts as inactive or inconclusive; also: nearly all actives have a fitted effect of over 55% in size)
Outline: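 HaCaT ARE reporter line, 1,500 cells/well; 5 h settle, 37 C/5% CO2; cpd in DMSO pinned; 23 h exposure; CellTiter-Fluor, 1 h; fluorescence.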

[2] = Nuclear factor erythroid 2-related factor 2/antioxidant responsive element (Nrf2/ARE) small molecule agonists: luciferase reporter gene qHTS assay in human keratinocytes (AID 1919969); also: nearly all actives have a fitted effect of over 35% in size
[3] = target: Gonadotropin-releasing hormone receptor (Homo sapiens) (UniProt P30968); assay: Human gonadotropin-releasing hormone receptor (GnRHR) small molecule agonists, calcium flux assay in GnRHR-HEK293 cells (AID 1920063); also: nearly all actives have a fitted effect of over 35% in size
Outline: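 GnRHR-HEK293, 1500 cells/well, 18 h 37 C/5% CO2; Ca dye 1 h 37 C; cpd pinned (DMSO), agonist mode; kinetic FL 480/540, 3 min, 1 s reads; 15 conc, n=3.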

[4] = target: KiSS-1 receptor (Homo sapiens) (UniProt Q969F8); assay: Human kisspeptin (KISS1R) small molecule agonists, calcium flux assay in KISS1R-HEK293 cells (AID 1920064; active = well fitted curve in the direction sought with a large enough effect in the repeat runs; an effect the other way counts as inactive or inconclusive)
Outline: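 Stable human KISS1R HEK293 line; 18 h plating, 37 C/5% CO2; calcium dye 1 h 37 C; compound pin transfer; kinetic fluorescence Ex/Em 480/540, 3 min.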

[5] = G protein-coupled receptor (GPCR) small molecule agonists, calcium flux assay: HEK293 wild type cell line counter screen (AID 1920065)
Outline: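 Kinetic fluorescence at Ex/Em 480/540, recorded every second over 3 min, served as the read-out after compound addition. Each compound was tested at 15 concentrations in triplicate on cells pre-loaded with calcium dye for 1 h.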

[6] = p53 small molecule agonists, cell-based qHTS assay with human liver microsomes (AID 1963577);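 also: p53 response element beta-lactamase reporter cells with liver microsomes plus NADPH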
Outline: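 HLM-supplemented p53RE-bla reporter assay: 16 h compound exposure at 37 C, microsomes and NADPH each 0.5 mg/mL final, read by fluorescence intensity.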

[7] = p53 small molecule agonists, cell-based qHTS assay with rat liver microsomes (AID 1963578)
Outline: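 Quantitative HTS of the Tox21 10K library: p53RE-bla cells, rat liver microsomes plus NADPH at 0.5 mg/mL final each, 16 h at 37 C, beta-lactamase fluorescence detection.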

[8] = p53 small molecule agonists, cell-based qHTS assay with human liver microsomes: qHTS cell viability counter screen (AID 1963579); also: nearly all actives have a fitted effect of over 45% in size
Outline: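 Viability of p53RE-bla cells is measured as CellTiter-Glo luminescence following a 16 h, 37 C incubation with compound, liver microsomes from human donors and NADPH.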

[9] = p53 small molecule agonists, cell-based qHTS assay with rat liver microsomes: qHTS cell viability counter screen (AID 1963580); also: nearly all actives have a fitted effect of over 45% in size
Outline: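 Viability is assessed in parallel with the p53 reporter read: HCT-116 p53RE-bla cells receive compounds plus rat microsomes and NADPH (0.5 mg/mL final apiece), incubate 16 h at 37 C, and then CellTiter-Glo luminescence is recorded.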

[10] = p53 small molecule agonists, cell-based qHTS assay: qHTS cell viability counter screen (AID 1963581); also: nearly all actives have a fitted effect of over 45% in size
Outline: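 HCT-116 p53RE-bla cells, 4,000/well, plated 5 h before compound pin transfer; 16 h at 37 C; bla substrate 2 h RT; then CellTiter-Glo, 30 min RT, luminescence.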

[11] = p53 small molecule agonists, cell-based qHTS assay (AID 1963582; active = well fitted activation curve with a large enough effect in the signal ratio in the repeat runs, not every such curve was filed as active; the % refers to the signal ratio)
Outline: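 Reporter line: p53RE-bla. Pre-incubation 5 h, 37 C, 5% CO2; compound (DMSO, pin tool) 16 h, 37 C; B/G FRET substrate 2 h RT; fluorescence intensity read.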

[12] = target: 5-hydroxytryptamine receptor 2A (Homo sapiens) (UniProt P28223); assay: 5-hydroxytryptamine receptor 2A (HTR2A) small molecule agonists, cell-based qHTS assay (AID 1963587); also: nearly all actives have a fitted effect of over 30% in size
Outline: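 CHO cells stably expressing human HTR2A, plated 18 h, loaded with calcium dye 1 h at 37 C. Agonist mode: compounds added and intracellular calcium fluorescence recorded kinetically for 2 min at 1 sec intervals.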

[13] = target: Muscarinic acetylcholine receptor M1 (Homo sapiens) (UniProt P11229); assay: Cholinergic receptor muscarinic 1 (CHRM1) small molecule antagonists, cell-based qHTS assay (AID 1963588); also: nearly all actives have a fitted effect of over 40% in size
Outline: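 CHRM1-CHO calcium-flux assay, antagonist mode. Cells were seeded 18 h, dye-loaded 1 h at 37 C and given compound for 5 min at RT, then acetylcholine was added at 50nM. FDSS fluorescence was read 3 min; 15 concentrations, three runs.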

[14] = target: Muscarinic acetylcholine receptor M1 (Homo sapiens) (UniProt P11229); assay: Cholinergic receptor muscarinic 1 (CHRM1) small molecule agonists, cell-based qHTS assay (AID 1963589); also: nearly all actives have a fitted effect of over 35% in size
Outline: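 Human M1 in stable CHO line; 18 h plating, 1 h dye load 37 C; cpd added (agonist mode); Ca2+ fluorescence kinetic read, 1 s intervals; 15 conc, 3 runs.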

[15] = cAMP Responsive Elements (CRE) small molecule agonists, cell-based qHTS assay (AID 1963590)
Outline: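 HEK 293T CRE-bla, 2,000 cells/well, 18 h preincubation 37 C/5% CO2; cpds (DMSO) pinned, 3 h; LiveBLAzer B/G FRET substrate, 2 h RT.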

[16] = cAMP Responsive Elements (CRE) small molecule antagonists, cell-based qHTS assay (AID 1963591; active = well fitted inhibition curve with a large enough effect in the signal ratio in the repeat runs, not every such curve was filed as active; the % refers to the signal ratio)
Outline: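 Beta-lactamase reporter read by FRET substrate (LiveBLAzer B/G) after 2 h at room temperature. CRE-bla HEK293T cells had received compound plus 0.25 uM (final) NKH477 for 3 h at 37 °C.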

[17] = target: Beta-2 adrenergic receptor (Homo sapiens) (UniProt P07550); assay: Adrenergic beta2 receptor (ADRB2) small molecule antagonists, cell-based qHTS assay (AID 1963592); also: series mostly up to about 92 µM; nearly all actives have a fitted effect of over 50% in size
Outline: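 Cells (CHO, stable ADRB2 overexpression) incubated 18-20hr at 37C; compounds added from DMSO; agonist mix (1nM isoproterenol, 100uM IBMX, 25uM Ro-20-1724) added; 0.5hr RT; d2-cAMP and anti-cAMP-cryptate added; 1hr RT; 665/615 nm read.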

[18] = target: D(2) dopamine receptor (Homo sapiens) (UniProt P14416); assay: Dopamine D2 receptor (DRD2) small molecule agonists, cell-based qHTS assay (AID 1963594); also: nearly all actives have a fitted effect of over 35% in size
Outline: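 HEK293 cells stably expressing human DRD2, pre-treated with PDE inhibitor Ro20-1724 (0.1 mM final) and compound 10 min at room temperature, then stimulated with NKH477 (200nM […]) for 30 min. cAMP read by HTRF (665/620 nm).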

[19] = target: D(2) dopamine receptor (Homo sapiens) (UniProt P14416); assay: Dopamine D2 receptor (DRD2) small molecule antagonists, cell-based qHTS assay (AID 1963595; active = well fitted inhibition curve with a large enough effect in the signal ratio in the repeat runs, with a control signal flat; the % refers to the signal ratio)
Outline: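 Cells were plated and grown for 24 h at 37 °C. Ro20-1724 (0.1 mM final) went in first, then compound for 10 min. NKH477 (200 nM) with quinpirole (12 nM) followed for 30 min at RT, then HTRF detection reagents for 1 h.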

[20] = target: Beta-2 adrenergic receptor (Homo sapiens) (UniProt P07550); assay: Adrenergic beta2 receptor (ADRB2) small molecule agonists, cell-based qHTS assay (AID 1963593);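 also: CHO cells stably overexpressing human ADRB2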
Outline: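 CHO cells stably over-expressing ADRB2 were plated overnight at 37C, then dosed with compounds plus a stimulation mix containing 100uM IBMX and 25uM Ro-20-1724 for 0.5hr at room temperature. cAMP was measured by HTRF competition, 1hr.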

Measured: Potency

Sequence of D(2) dopamine receptor (Homo sapiens) (P14416 whole entry, looked up): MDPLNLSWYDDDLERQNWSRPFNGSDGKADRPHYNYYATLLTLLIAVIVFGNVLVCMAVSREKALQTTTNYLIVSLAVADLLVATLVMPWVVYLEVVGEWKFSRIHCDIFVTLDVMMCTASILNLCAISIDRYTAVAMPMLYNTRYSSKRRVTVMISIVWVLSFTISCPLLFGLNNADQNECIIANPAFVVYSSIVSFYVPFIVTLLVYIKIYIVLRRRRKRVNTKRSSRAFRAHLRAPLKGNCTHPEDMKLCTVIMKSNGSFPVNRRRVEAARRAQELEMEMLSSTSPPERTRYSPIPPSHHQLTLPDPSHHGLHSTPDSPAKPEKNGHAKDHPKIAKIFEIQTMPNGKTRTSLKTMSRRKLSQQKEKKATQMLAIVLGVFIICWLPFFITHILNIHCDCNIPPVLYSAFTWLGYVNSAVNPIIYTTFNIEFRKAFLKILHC
Sequence of KiSS-1 receptor (Homo sapiens) (Q969F8 whole entry, looked up): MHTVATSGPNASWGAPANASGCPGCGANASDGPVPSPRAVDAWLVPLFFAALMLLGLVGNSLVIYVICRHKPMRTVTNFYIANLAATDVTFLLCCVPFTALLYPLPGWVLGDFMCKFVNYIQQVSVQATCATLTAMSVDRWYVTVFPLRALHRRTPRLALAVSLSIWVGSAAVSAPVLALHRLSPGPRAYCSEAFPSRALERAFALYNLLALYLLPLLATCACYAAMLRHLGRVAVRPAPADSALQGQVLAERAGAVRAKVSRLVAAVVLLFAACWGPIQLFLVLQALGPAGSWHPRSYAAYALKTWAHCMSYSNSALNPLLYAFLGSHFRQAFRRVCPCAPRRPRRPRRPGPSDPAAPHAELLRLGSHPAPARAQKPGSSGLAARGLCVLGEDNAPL
Sequence of Beta-2 adrenergic receptor (Homo sapiens) (P07550 whole entry, looked up): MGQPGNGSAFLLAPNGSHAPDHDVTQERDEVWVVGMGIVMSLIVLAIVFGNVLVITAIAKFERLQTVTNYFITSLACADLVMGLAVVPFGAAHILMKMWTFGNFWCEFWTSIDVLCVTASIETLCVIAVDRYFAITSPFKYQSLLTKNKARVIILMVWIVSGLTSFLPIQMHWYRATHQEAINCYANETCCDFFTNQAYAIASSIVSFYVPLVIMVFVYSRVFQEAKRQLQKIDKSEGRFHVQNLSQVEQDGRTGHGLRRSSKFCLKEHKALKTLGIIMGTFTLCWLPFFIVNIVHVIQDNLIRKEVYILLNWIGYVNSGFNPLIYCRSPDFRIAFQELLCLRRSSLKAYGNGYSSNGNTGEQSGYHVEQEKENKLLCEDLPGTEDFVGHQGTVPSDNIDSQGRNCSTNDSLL
Sequence of Gonadotropin-releasing hormone receptor (Homo sapiens) (P30968 whole entry, looked up): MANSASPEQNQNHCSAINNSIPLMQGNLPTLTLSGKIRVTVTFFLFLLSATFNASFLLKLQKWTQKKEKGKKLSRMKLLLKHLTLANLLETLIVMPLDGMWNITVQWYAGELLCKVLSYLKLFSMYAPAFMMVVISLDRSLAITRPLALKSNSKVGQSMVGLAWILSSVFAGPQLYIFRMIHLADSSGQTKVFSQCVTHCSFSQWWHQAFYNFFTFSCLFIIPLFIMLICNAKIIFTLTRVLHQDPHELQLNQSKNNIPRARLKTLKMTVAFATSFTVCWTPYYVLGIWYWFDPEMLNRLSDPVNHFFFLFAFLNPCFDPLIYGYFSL
Sequence of 5-hydroxytryptamine receptor 2A (Homo sapiens) (P28223 whole entry, looked up): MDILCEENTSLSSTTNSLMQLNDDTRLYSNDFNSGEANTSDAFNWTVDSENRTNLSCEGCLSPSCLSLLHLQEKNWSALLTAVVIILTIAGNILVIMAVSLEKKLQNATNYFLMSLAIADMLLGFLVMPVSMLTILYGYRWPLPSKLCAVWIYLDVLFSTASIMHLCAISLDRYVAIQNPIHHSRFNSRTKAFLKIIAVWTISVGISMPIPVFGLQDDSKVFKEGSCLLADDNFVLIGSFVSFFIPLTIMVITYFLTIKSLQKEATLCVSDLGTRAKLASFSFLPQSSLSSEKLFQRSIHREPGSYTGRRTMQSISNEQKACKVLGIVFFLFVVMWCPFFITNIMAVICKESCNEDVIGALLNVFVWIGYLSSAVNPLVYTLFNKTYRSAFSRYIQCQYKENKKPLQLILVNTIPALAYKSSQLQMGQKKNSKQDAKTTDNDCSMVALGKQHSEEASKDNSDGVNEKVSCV
Sequence of Muscarinic acetylcholine receptor M1 (Homo sapiens) (P11229 whole entry, looked up): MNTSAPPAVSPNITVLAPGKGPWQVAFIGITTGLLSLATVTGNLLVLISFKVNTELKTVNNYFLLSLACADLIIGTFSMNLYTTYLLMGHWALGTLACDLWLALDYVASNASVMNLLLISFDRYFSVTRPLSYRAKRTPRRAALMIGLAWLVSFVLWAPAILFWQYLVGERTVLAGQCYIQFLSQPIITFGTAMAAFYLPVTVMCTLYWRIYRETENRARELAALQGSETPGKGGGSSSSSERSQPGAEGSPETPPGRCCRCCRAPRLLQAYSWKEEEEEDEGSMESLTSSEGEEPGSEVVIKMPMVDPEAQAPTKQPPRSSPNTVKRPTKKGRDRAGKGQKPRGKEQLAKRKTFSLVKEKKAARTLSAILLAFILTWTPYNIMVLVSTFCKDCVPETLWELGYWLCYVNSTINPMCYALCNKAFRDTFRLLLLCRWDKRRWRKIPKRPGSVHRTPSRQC

CCCCCc1ccc(Cl)cc1
inactive: [1] | [2] | [3] | [4] | [5] | [6] | [7] | [8] | [9] | [10] | [11] | [12] | [13] | [14] | [15] | [16] | [17] | [18] | [19]

O=C(CCCN1CCN(c2ccccn2)CC1)c1ccc(F)cc1
inactive: [1] | [2] | [3] | [4] | [5] | [6] | [7] | [8] | [9] | [10] | [11] | [12] | [13] | [14] | [15] | [17]

CN(C)CCN1CCOCC1
inactive: [1] | [2] | [3] | [4] | [5] | [6] | [7] | [8] | [9] | [10] | [11] | [12] | [13] | [14] | [15] | [16] | [17] | [18] | [19]

Nc1c2c(nc3c1CCC3)CCCC2
inactive: [1] | [2] | [3] | [4] | [5] | [6] | [7] | [8] | [9] | [10] | [11] | [12] | [13] | [14] | [15] | [16] | [17] | [20] | [19]

O=C(O)c1ccc[n+]([O-])c1
inactive: [1] | [2] | [3] | [4] | [5] | [6] | [7] | [8] | [9] | [10] | [11] | [12] | [13] | [14] | [15] | [17] | [18]

CCN(CC)c1ccc(C=O)cc1
inactive: [1] | [2] | [3] | [4] | [5] | [6] | [7] | [8] | [9] | [10] | [11] | [12] | [13] | [14] | [15] | [16] | [18] | [19]
